Measured values from PubChem BioAssay (NCI).
This is part of a sample that, as a whole, favours compounds with a hit. Of some 79,000 tested, about 15% had one in any assay. Rule as the data show it: active = growth inhibition above about 70%; inactive = the rest.

Experiments:
[1] = NCI Yeast Anticancer Drug Screen. Data for the rad50 strain (AID 155);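 also: 0% = growth of vehicle-only cultures of the same strain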; settings: S. cerevisiae rad50 strain growth inhibition; at 50.0 µM; active compounds read high
Method in brief: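 Inhibition values express reduced yeast growth in compound-treated cultures relative to vehicle-treated controls.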

[2] = NCI Yeast Anticancer Drug Screen. Data for the mec2-1 strain (AID 157); settings: S. cerevisiae mec2-1 strain, at 50.0 µM, active compounds read high
Method in brief: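 Growth inhibition is read against vehicle-treated controls after compound exposure of the mec2-1 yeast strain, which is defective in DNA damage repair or cell cycle control.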

[3] = NCI Yeast Anticancer Drug Screen. Data for the sgs1 mgt1 strain (AID 161);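 also: 0% = growth of cultures given vehicle only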; settings: S. cerevisiae sgs1 mgt1 strain, at 50.0 µM, active compounds read high
Method in brief: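 This yeast growth screen uses a strain with defined DNA-repair lesions; compound-treated growth is compared with vehicle-treated growth.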

[4] = NCI Yeast Anticancer Drug Screen. Data for the bub3 strain (AID 167); settings: S. cerevisiae bub3 mutant strain, at 50.0 µM, active compounds read high
Method in brief: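 Steps: expose the mutant yeast strain to compound; grow alongside vehicle-treated cultures; measure growth; express inhibition against the vehicle cultures.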

[5] = NCI Yeast Anticancer Drug Screen. Data for the mlh1 rad18 strain (AID 175); settings: S. cerevisiae mlh1 rad18 strain growth inhibition; at 50.0 µM; active compounds read high
Method in brief: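 Cells of a genetically altered yeast strain, deficient in DNA damage repair, were treated with compound. Their growth was then compared with that of vehicle-treated cultures to give inhibition.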

[6] = NCI Yeast Anticancer Drug Screen. Data for the cln2 rad14 strain (AID 165);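 also: 0% = growth equal to vehicle treated cultures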; settings: S. cerevisiae cln2 rad14 strain, at 50.0 µM, active compounds read high
Method in brief: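 Growth inhibition, relative to vehicle-treated controls, is the read-out. The test organism is a yeast strain with defined genetic alterations, cln2 rad14.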

Measured: growth inhibition

CC(=O)NNC(=S)/N=C\C(C(=O)c1ccccc1)=C(/O)c1ccccc1
inactive: [1] -41.4% | [2] -28.8% | [3] -14.4% | [4] -15.4% | [5] -19.2%

CC(C)(C)[Si](C)(C)OCC1OC(n2cnc3c(N)ncnc32)CC1OS(C)(=O)=O (stereo unspecified)
inactive: [1] -17% | [2] -21.6% | [3] 0.75% | [4] 5.3% | [5] 0.5%

CN=S(=O)(OCCCCCOS(=O)(=NC)c1ccc(C)cc1)c1ccc(C)cc1 (stereo unspecified)
inactive: [1] 3.75% | [2] -33.8% | [3] -22.9% | [4] -41.3% | [5] -34.9%

O=S(=O)(O)C(C(I)I)S(=O)(=O)O
inactive: [1] -0.15% | [2] -19.8% | [3] -3.35% | [4] -6.85% | [5] -7.6%

CSc1cnc2ccccc2n1
inactive: [1] 5.55% | [2] -5.95% | [3] -10.6% | [4] -0.85% | [5] -3.9%

Oc1cccc(CNC2CCCCC2)c1
inactive: [1] 3.5% | [2] 0.25% | [3] -0.6% | [4] -22.4% | [5] 9.15%

CC(=O)c1ccc(C)cc1
inactive: [1] -1.75% | [2] 6.1% | [3] -28.8% | [6] -2.8% | [5] -11.6%

CCN(CC)CCCC(C)NC(=S)N/N=C(\C)c1ccccn1 (stereo unspecified)
inactive: [1] 60.6% | [2] 47.6% | [3] 41% | [4] 29.1% | [5] 42.7%

COC(CCCl)c1ccc(Cl)cc1 (stereo unspecified)
inactive: [1] 4.7% | [2] -43% | [3] -10.8% | [4] -5.35% | [5] 26.8%

CN(C(=S)S(=O)(=O)C12CC3CC(CC(C3)C1)C2)c1ccccc1
inactive: [1] 28.8% | [2] 4.7% | [3] 4.35% | [4] 17.5% | [5] -24.9%

CSc1nc2[nH]ncc2c(=O)[nH]1
inactive: [1] -19.8% | [2] 5.85% | [3] 15.4% | [4] -3.05% | [5] -6.15%

NC(CCl)=NCC12CC3CC(CC(C3)C1)C2
inactive: [1] 52% | [2] 25.9% | [3] 48.8% | [4] 54% | [5] 56.9%

Cc1ccccc1NC(=O)Oc1ccc(Cl)cc1C(=O)c1ccccc1
inactive: [1] -0.15% | [2] -27.4% | [3] 18.7% | [6] 24.4% | [5] 11.4%

C=CCOc1ccc(Cl)cc1Cl
inactive: [1] 1.65% | [2] -4.4% | [4] 6.65% | [5] -1.75%

CCOC(C=O)OCC
inactive: [1] 0.6% | [2] 6% | [6] -9% | [5] -10.9%

Cc1c(Cl)cccc1NC(=S)NC(=O)c1ccccc1
inactive: [1] 23.7% | [2] 28.2% | [6] 0.4% | [4] 35.4% | [5] 18.1%

CC1(C)CC(=O)C=C(N)C1
inactive: [1] 7.35% | [2] -16.5% | [6] 14.2% | [4] -4.7% | [5] 5.45%

NCC(O)C(O)C(O)C(O)CO (stereo unspecified)
inactive: [1] 13.2% | [2] 6.8% | [6] 23.2% | [4] 18.1%

O=C(c1ccccc1O)N1CCCC1
inactive: [1] 19.6% | [2] 7.15% | [6] 14.8% | [4] 2.15% | [5] 10.8%

O=C(O)c1c[nH]c2ccccc2c1=O
inactive: [1] 4.95% | [2] -8.15% | [6] -21.5% | [4] 1.65% | [5] 1.65%

COc1ccc(C2CC(c3ccccc3)=Nc3ccccc3S2)cc1 (stereo unspecified)
inactive: [1] -12.1% | [2] -17.9% | [3] 16% | [5] 0.95%

COc1ccc(-c2csc(NC(=O)Nc3nc(-c4ccc(OC)cc4)cs3)n2)cc1
inactive: [1] 4.25% | [2] -0.95% | [6] -8.35% | [4] 7.7% | [5] 1.4%

S=C=Nc1ccc2ccccc2c1
inactive: [1] 15.3% | [2] -12.4% | [6] 10.6% | [4] 2.35% | [5] 21.1%

CCOC(=O)c1ccc(Nc2sc(C(=O)c3ccc(Br)cc3)c(N)c2C#N)cc1
inactive: [1] -9.4% | [2] -23.6% | [3] 12.6% | [4] -3.6% | [5] -2.05%

COc1ccc2c(c1)Nc1ccccc1S2
inactive: [1] -23.9% | [2] -23.5% | [6] -1.6% | [4] -14.6% | [5] -16.2%

C=CCc1cc(OC)c(OC)c(OC)c1
inactive: [1] 7.8% | [2] -4.2% | [6] -6.6% | [4] -9.7% | [5] -4%
